Experimental findings from PubChem BioAssay AID1572 (National Center for Advancing Translational Sciences (NCATS), 2009) are described below.

Results filed as inconclusive are left out. Activity calls are given as the source filed them. Calls follow the shape of the dose curve; as a rule, active = well fitted curve in either direction with a large enough effect; inconclusive = small, poorly fitted or top-dose-only effect; inactive = flat fitted curve, though single readings scatter.

The experiment in a line: Total Fluorescence Confirmation Counterscreen for Inhibitors of the Interaction of Thyroid Hormone Receptor and Steroid Receptor Coregulator 2. Particulars: Texas Red total fluorescence, TRbeta/SRC2 FP artifact counterscreen; series mostly up to 92.2 µM; total fluorescence change, both ways: at the top concentration. An excerpt:
NIH Molecular Libraries Probe Production Network [MLPCN] NIH Chemical Genomics Center [NCGC] MLPCN Grant: DK058080 Assay Provider: R. Kip Guy, St. Jude Children's Research Hospital NCGC Assay Overview: Thyroid receptor (TR) regulates many homeostatic processes including basal metabolism, cardiovascular function, body weight, and lipid trafficking. TR modulators are potential therapeutics for obesity and hyperlipidemias but current thyroid analogs have undesirable side effects, particularly cardiac stimulation. To identify inhibitors that specifically prevent the interaction of TR with the steroid receptor coregulator 2 (SRC2), a fluorescence polarization assay was screened. This assay detects interaction of the ligand-binding domain of human TRbeta with a Texas Red labeled SRC2 peptide, corresponding to a 20 amino acid region of the nuclear receptor interaction domain (Arnold et al., 2006). Total fluorescence (555 nm excitation and 632 nm emission) was measured to identify potential fluorescent and light absorbing compounds. Such compounds may be artifacts that interfere with the fluorescence polarization assay. This assay is a confirmation assay for AID 1479. Arnold, L. A.; Estebanez-Perpina, E.; Togashi, M.; Shelat, A.; Ocasio, C. A.; McReynolds, A. C.; Nguyen, P.; Baxter, J. D.; Fletterick, R. J.; Webb, P.; Guy, R. K. A high-throughput screening method to identify small molecule inhibitors of thyroid hormone receptor coactivator binding. Sci STKE 2006, p 13.
NCGC Assay Protocol Summary: For screening, 5 uL/well 0.6 uM TRbeta and 20 nM SRC2 Texas Red in protein buffer (20mM Tris hydrochloride, 100mM NaCl, 10% glycerol, 1mM EDTA, 0.01% NP-40, 1mM DTT, 1uM T3 and 5% DMSO) was dispensed into black solid 1536-well plates (Grenier) using a solenoid-based dispenser. Following transfer of 23 nL compound or DMSO vehicle by a pin tool, the plates were centrifuged 15 s at 1000 RPM and incubated 5 hr at ambient temperature. The plates were read by an Envision (Perkin Elmer) to detect fluorescence polarization of SRC2 Texas Red (555 nm excitation and 632 nm emission). Data were normalized to unbound (all components except TRbeta) and bound SRC2 Texas Red controls. Total fluorescence (TF) was calculated as follows: TF = S + 2P where S and P are fluorescence readings in the parallel and perpendicular channels, respectively. In this assay, we provide % activity data for each concentration as well as potencies for the active compounds.
Consider `CCSc1ncc(Cl)c(C(=O)Nc2nc3ccc(OC)cc3s2)n1`, for which the “total fluorescence change, both ways” value is 5.03% [at 184 µM] (inactive). Same read-out and setting: as for `COc1ccccc1Nc1cc2ccccc2c(=O)[nH]1`, the figure is -10.5% (inactive); as for `COc1ccc2ccc3c(c2c1)N=CC1(O3)N(C)c2ccccc2C1(C)C` (stereo not given), 2.19% (inactive). With `O=C1CNC(=S)N1c1nc(-c2ccccc2)cs1`, the Potency was 11.2 µM [quencher] (active).

`COc1cc(C(c2c(C)[nH][nH]c2=O)c2c(C)[nH][nH]c2=O)ccc1OC(=O)c1ccccc1OC`: the “total fluorescence change, both ways” value is 2.7% [at 184 µM] (inactive). Still for that read-out and setting: with `CCc1ccc2c(c1)c1nc(C)sc1n2CC` the figure was 0.366% (inactive); with `Cc1nc2c3cc(F)ccc3n(Cc3ccccc3F)c2s1`, 0.375% (inactive).

Take `Nc1cc(-c2ccncc2)c[nH]c1=O`: the Potency entry is “inactive”. Consider `Cc1c(C#N)c(O)n(CCO)c(=O)c1N=Nc1ccc2c(c1)COC2=O`, for which the “total fluorescence change, both ways” value was -2.59% (inactive).

For the compound `Cc1cc(C)cc(OCC(=O)NCCc2nc3ccccc3[nH]2)c1`, the “total fluorescence change, both ways” value is 6.66% [at 184 µM] (inactive). The same measure, in the same setting: as for `Cc1ccc(-c2nc(S(=O)(=O)c3ccc(F)cc3)c(SCC(=O)NCC3CCCO3)o2)cc1` (stereo not given), the figure is -10.4% (inactive); as for `N/C(Cc1cccc2ccccc12)=N\OC(=O)c1cccs1`, 29.5% (inactive); as for `COc1cc(NCCCC(C)N)c2ncccc2c1` (stereo not given), 1.79% (inactive). On the same count and under the same terms, with `COc1ccc(CN2C(=O)Cc3c2nc(N)c2c(N)nc(N4CCCCC4)c(C#N)c32)cc1` the figure was 1.08% (inactive); with `O=c1[nH]c(Nc2ccccc2)cc2ccccc12`, 5.66% (inactive). In the case of `COc1ccc(-c2nc(CS(=O)CC(=O)NCc3ccccn3)c(C)o2)cc1` (stereo not given), the Potency is 35.5 µM [fluorescent] (active).

Take `O=C(O)C1C2C=CC(O2)C1C(=O)Nc1ccc(S(=O)(=O)N2CCc3ccccc32)cc1` (stereo not given): the “total fluorescence change, both ways” value is 9.53% (inactive).

For `Cc1ccccc1Nc1cc2ccccc2c(=O)[nH]1`, the Potency result was “inactive”. Take `CCCc1nc2c(=O)n(C)c(=O)nc-2n(C)n1`: the “total fluorescence change, both ways” value is 4.23% (inactive). Take `O=C(NNc1cc(N2CCOCC2)nc(N2CCOCC2)n1)c1ccc(Cl)c(Cl)c1`: the Potency was 39.8 µM [quencher] (active).

For the compound `Cc1ccc(OC(=S)Nc2ccc(O)cc2)cc1`, the “total fluorescence change, both ways” value is -1.98% (inactive). The same measure, in the same setting: with `CCOC(=O)c1cnc2nc(NCc3ccc(OC)c(OC)c3)[nH]n2c1=O` the figure was 6.28% (inactive); with `CCC(CNc1cc(OC)cc2cccnc12)NC1CCCCC1` (stereo not given), 26.9% (inactive).

`Cn1c(CCN2CCCCC2)nc2cc(NS(=O)(=O)c3ccc(Cl)cc3)ccc21`: the “total fluorescence change, both ways” value was 5.61% (inactive). Still for that read-out and setting: with `C=CCSc1nnc2n(-c3ccccc3OC)c(=O)c3c4c(sc3n12)CCC4` the figure was 3.26% (inactive); with `CCOc1cc(C(c2c(C)[nH][nH]c2=O)c2c(C)[nH][nH]c2=O)ccc1OS(=O)(=O)c1ccc(C)cc1`, 5.37% (inactive). On the same count and under the same terms, as for `Cc1nnc(SCC(=O)Nc2ccc(N(C)C)cc2)[nH]c1=O`, the figure is 4.51% [at 184 µM] (inactive); as for `CCCCOc1ccc(C(=O)CCN2CCOCC2)cc1`, 8.29% (inactive).

Take `Cc1[nH][nH]c(=O)c1C(c1ccc(-c2ccc(Cl)c(Cl)c2)o1)c1c(C)[nH][nH]c1=O`: the “total fluorescence change, both ways” value is 2.21% (inactive). Consider `C=CCNC(=O)/C(C#N)=C\c1cc(Cl)c(OCC)c(OC)c1`, for which the “total fluorescence change, both ways” value is -0.935% (inactive). Still for that read-out and setting: as for `COC(=O)/C(=C/Nc1ccc(O)cc1)[N+](=O)[O-]`, the figure is 4.79% (inactive); as for `COc1cc(/C=C(\C#N)C(=O)NCC2CCCO2)ccc1OCCC(C)C` (stereo not given), 4.15% (inactive); as for `O=C(O)/C=C/C(=O)Nc1ccc(SC(F)(F)C(F)(F)C(F)(F)F)cc1`, 6.28% (inactive). The same measure, in the same setting: as for `Nc1cnccc1C(=O)O`, the figure is 11.1% (inactive).

As to `CN1CCc2ccc3c4c2[C@]1(C)Cc1cccc(c1-4)OCO3`, the Potency was 100 µM [fluorescent] (active). With `COn1c2c(c3c4nonc4ccc31)CCCC2`, the “total fluorescence change, both ways” value was 5.67% (inactive). For `CCOc1ccc(C2=Cc3cc(OC)c(OC)cc3C(=C(Cl)Cl)O2)cc1`, the “total fluorescence change, both ways” value was -0.317% (inactive).

With `CS(=O)(=O)c1ccc(C(=O)OCC(=O)NC23CC4CC(CC(C4)C2)C3)cc1[N+](=O)[O-]`, the “total fluorescence change, both ways” value was 5.22% (inactive). Same read-out and setting: with `CCCCOc1ccc(C(=O)CCN2CCCCC2)cc1` the figure was 6.86% (inactive). Consider `Cc1nc2ccccc2n2c(O)c(CC(=O)O)cc12`, for which the Potency is 31.6 µM [fluorescent] (active).
